Assays:
Test in all cases: log2 ratio of Biotin-Ahx-Ub-VS probe labelling (fragment/DMSO); higher = less target engagement (more negative = stronger competition), active = hit call of the paper (q ≤ 0.05, log2 ratio ≤ -1)
Settings in all cases: compound concentration: 200 uM; treatment time: 3 h
[1] = target: T1, ALG13 (UniProt Q9NP73)
T1 sequence (whole entry): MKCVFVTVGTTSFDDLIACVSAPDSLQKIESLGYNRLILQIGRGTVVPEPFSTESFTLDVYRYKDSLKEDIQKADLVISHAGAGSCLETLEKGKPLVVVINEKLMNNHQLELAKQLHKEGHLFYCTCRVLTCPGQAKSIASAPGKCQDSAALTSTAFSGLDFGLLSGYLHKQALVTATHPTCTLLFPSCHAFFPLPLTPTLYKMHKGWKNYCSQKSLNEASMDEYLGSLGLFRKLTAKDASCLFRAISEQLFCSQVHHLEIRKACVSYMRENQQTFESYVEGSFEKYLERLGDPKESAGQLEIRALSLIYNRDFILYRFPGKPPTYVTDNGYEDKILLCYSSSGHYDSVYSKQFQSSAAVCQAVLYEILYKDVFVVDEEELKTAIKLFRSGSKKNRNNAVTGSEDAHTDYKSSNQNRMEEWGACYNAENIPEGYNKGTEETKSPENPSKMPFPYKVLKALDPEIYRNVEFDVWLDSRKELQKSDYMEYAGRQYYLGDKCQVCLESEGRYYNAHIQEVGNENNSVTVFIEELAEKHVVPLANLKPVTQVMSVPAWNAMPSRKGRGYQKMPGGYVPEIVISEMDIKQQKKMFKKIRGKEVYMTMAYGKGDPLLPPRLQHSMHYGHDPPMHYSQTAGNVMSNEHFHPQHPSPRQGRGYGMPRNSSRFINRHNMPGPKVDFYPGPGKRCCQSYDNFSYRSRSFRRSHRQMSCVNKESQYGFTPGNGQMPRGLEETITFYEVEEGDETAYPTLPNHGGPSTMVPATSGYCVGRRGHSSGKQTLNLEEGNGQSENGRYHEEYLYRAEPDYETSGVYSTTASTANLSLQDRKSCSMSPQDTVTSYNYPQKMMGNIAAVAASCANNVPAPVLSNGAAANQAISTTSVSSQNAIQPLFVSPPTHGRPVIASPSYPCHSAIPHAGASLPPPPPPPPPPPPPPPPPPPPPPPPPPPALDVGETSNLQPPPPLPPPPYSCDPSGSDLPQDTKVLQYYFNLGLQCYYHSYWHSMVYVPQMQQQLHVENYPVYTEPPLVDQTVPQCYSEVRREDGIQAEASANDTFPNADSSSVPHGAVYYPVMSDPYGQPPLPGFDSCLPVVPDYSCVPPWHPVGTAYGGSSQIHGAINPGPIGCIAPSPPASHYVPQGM
Outline: (§1)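 Labelling with Biotin-Ahx-Ub-VS (0.5 µM final, 1 h) followed a 3 h triplicate treatment of HEK293T lysate (495 µg per sample, Tris/CHAPS/IGEPAL buffer with protease inhibitors) with fragment at 200 µM or vehicle. Labelled DUBs were NeutrAvidin-enriched, digested with LysC and trypsin, and run by diaPASEF LC-MS/MS. The values, average log2 fragment/vehicle ratios by unpaired t-test, come from global-median-normalised Spectronaut label-free quantities. Proteins with ≥2 unique peptides were used.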

[2] = target: ATXN3 (UniProt P54252)
ATXN3, sequence (P54252 whole entry): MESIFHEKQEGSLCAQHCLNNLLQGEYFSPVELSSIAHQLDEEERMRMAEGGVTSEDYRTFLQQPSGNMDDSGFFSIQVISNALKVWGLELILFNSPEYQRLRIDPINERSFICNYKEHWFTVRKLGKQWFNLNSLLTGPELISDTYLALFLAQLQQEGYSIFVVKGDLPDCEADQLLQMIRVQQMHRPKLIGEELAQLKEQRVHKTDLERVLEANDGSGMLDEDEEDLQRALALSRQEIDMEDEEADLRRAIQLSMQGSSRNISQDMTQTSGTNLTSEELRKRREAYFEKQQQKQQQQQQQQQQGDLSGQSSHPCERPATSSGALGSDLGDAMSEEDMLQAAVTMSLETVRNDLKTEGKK
Outline: as §1

[3] = target: T2, BAP1 (UniProt Q92560)
T2 sequence (whole entry): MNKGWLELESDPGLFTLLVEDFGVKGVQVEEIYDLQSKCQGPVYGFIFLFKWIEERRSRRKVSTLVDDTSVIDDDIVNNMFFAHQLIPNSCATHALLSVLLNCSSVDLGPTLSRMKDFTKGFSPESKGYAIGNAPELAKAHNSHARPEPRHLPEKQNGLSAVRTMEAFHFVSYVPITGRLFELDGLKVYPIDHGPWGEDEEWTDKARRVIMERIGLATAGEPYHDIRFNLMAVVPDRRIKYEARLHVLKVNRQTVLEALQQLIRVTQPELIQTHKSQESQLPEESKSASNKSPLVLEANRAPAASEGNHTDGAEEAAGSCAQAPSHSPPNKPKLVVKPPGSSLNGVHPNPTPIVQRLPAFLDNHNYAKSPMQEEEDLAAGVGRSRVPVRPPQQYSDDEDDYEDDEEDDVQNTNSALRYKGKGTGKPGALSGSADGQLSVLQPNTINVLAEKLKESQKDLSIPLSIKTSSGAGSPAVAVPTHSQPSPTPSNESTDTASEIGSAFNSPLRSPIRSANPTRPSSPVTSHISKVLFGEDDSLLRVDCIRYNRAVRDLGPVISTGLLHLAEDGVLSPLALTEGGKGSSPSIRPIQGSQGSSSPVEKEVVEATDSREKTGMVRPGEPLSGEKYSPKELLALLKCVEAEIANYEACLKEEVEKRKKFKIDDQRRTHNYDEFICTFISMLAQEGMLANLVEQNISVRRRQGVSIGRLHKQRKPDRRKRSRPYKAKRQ
Outline: as §1

[4] = target: EIF3F (UniProt O00303)
EIF3F, sequence (O00303 whole entry): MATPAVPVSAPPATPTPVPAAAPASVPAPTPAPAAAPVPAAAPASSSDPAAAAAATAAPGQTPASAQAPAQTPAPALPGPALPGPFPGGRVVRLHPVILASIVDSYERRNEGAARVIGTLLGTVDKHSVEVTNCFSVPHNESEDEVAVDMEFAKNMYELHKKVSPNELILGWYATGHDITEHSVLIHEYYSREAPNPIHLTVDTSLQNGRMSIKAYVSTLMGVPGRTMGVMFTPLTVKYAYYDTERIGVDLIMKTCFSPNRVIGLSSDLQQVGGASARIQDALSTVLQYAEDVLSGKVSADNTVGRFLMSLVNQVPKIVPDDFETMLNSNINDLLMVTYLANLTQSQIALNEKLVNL
Outline: as §1

[5] = target: EIF3H (UniProt O15372)
EIF3H, sequence (O15372 whole entry): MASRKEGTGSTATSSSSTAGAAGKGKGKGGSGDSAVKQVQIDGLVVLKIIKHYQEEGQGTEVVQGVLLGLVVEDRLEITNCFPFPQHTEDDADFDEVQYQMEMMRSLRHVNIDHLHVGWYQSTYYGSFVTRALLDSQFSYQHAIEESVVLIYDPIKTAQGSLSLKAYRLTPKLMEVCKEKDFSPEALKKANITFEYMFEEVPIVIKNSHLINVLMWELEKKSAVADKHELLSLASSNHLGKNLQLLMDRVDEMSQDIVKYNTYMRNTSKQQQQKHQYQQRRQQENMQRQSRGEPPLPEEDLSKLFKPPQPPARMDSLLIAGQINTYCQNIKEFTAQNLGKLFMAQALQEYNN
Outline: as §1

[6] = target: T3, FAM105A (UniProt Q9NUU6)
T3 sequence (whole entry): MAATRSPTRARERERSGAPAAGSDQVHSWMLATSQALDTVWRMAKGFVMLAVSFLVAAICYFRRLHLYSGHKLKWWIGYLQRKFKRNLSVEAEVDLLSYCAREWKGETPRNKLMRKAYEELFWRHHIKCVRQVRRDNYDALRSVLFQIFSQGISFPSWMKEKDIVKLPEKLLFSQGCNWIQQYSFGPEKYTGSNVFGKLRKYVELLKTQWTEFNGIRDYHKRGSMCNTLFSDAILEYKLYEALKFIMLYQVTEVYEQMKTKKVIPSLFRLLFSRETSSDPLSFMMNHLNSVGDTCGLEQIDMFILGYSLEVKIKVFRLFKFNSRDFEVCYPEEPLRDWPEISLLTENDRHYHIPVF
Outline: as §1

[7] = target: OTUB1 (UniProt Q96FW1)
OTUB1, sequence (Q96FW1 whole entry): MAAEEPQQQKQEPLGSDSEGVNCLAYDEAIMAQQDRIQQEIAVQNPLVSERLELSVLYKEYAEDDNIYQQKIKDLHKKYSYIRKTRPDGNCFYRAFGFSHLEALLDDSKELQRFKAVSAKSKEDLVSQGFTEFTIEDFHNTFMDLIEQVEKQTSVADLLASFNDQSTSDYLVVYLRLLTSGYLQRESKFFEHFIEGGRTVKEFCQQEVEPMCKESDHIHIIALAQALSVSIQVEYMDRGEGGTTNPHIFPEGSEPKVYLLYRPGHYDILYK
Outline: as §1

[8] = target: T4, OTUD4 (UniProt Q01804)
T4 sequence (whole entry): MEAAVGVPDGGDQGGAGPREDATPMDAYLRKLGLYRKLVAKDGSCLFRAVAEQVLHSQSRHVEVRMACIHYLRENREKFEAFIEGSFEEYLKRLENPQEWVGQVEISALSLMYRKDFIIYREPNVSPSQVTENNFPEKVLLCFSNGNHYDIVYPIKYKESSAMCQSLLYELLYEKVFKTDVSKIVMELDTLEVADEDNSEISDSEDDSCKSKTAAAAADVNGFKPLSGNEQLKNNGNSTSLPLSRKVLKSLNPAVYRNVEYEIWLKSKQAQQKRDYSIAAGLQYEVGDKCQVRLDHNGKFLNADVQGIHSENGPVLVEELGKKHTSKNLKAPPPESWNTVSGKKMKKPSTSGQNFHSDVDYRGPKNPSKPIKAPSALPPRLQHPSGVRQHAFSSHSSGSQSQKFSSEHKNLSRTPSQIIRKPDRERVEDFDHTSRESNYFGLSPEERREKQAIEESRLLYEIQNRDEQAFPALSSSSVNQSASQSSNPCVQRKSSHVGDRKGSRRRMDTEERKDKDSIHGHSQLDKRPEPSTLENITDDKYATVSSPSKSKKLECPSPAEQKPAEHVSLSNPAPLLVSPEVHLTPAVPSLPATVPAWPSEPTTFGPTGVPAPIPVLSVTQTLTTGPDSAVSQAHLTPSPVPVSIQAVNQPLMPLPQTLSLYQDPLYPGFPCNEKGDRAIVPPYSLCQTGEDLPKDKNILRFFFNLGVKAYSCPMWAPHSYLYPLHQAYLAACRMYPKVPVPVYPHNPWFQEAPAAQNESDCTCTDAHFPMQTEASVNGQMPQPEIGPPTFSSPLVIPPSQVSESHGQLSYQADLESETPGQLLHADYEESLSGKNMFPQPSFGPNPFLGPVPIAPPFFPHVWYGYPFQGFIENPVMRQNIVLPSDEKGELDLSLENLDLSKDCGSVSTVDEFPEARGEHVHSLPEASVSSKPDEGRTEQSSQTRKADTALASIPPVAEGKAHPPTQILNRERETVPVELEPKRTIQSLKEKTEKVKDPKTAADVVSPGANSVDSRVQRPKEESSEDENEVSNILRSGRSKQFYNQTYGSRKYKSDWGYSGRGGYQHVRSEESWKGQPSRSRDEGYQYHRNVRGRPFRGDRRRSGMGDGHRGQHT
Outline: as §1

[9] = target: T5, OTUD5 (UniProt Q96G74)
T5 sequence (whole entry): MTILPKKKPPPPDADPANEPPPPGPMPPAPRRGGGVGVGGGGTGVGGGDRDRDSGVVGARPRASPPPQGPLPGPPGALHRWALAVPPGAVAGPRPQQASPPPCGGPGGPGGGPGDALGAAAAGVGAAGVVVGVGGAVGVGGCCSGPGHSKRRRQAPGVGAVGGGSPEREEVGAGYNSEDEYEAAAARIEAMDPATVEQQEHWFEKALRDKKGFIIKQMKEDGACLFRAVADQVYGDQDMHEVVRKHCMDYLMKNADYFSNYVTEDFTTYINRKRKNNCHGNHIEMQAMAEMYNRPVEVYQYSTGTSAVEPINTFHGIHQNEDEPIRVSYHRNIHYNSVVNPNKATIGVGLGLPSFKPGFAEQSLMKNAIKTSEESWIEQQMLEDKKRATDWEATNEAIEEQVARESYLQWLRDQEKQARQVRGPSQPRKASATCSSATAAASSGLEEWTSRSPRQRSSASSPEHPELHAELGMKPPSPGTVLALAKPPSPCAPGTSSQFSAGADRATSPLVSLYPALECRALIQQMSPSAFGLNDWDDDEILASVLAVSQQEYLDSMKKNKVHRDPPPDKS
Outline: as §1

Measured: log2 ratio of Biotin-Ahx-Ub-VS probe labelling

CN(C)C(=O)c1ccc(NC(=O)CCl)cc1
active: [3] -3.59
inactive: [1] -0.115 | [2] -0.241 | [4] 0.168 | [5] 0.142 | [6] 0.105 | [7] 0.31 | [8] -0.109 | [9] -0.508

Reference: the supplement of paper PMC11732987, “Enantioselective OTUD7B fragment discovery through chemoproteomics screening and high-throughput optimisation” (Communications Chemistry, 2025)
